Screening data from PubChem BioAssay.
This is a sample that favours compounds with a hit; in the whole collection about 1.6% have one here.
gsp antagonist: antagonizes gsp, the McCune-Albright syndrome mutation. 340,000 tested, 0.4% active. AID 624288. Potency, µM (top dose mostly 76.9 µM), actives largely listed as inhibitors. gsp-mutant cells, cAMP HTRF, 30 min; calls by dose curve; cell line not stated here;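 note: intracellular cAMP measured with PDE inhibitor Ro 20-1724 present during compound exposure; nearly all actives have a fitted effect of over 65% in size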
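HTRF cAMP read-out (cAMP-d2 plus anti-cAMP antibody-K in lysis buffer, 30 min RT). Before lysis, cells are exposed to compounds with […] for 30 min at 37C in DPBS containing Ca/Mg, BSA and Tween 20.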
hERG WT inh: blocks the wildtype human KCNH2 potassium channel | Q12809 | U2OS, BacMam KCNH2, thallium flux FluxOr; hits give low values | activity change, % at 1.84 µM | 340,000 tested, 0.37% active | AID 720551;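 active = maximum activity change below -70%; inconclusive = maximum activity change between -70% and -50%; inactive = maximum activity change above -50%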
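U2OS cells were transduced with wild-type KCNH2 virus (2.03 x 10^8 / mL) for 4 h at room temperature, then cultured overnight at 37 C. Thallium flux was read with FluxOr dye. Rate constants were normalized to DMSO controls.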
Glioma ERSR ind: inducers of ER stress response in human glioma cells; U87-MG GRP78 promoter luciferase reporter, 16 h; Potency, µM, actives largely listed as activators; 420,000 tested, 0.02% active; AID 602332; active = well fitted activation curve with a large enough effect; inconclusive = small, poorly fitted or top-dose-only effect; inactive = no such curve, though single readings can be large or run the other way; note: series mostly up to about 76 µM; nearly all actives have a fitted effect of over 35% in size
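Stably transfected U87-MG human glioma cells carrying a GRP78-based luminescent sensor were seeded at 1000 cells/well, pin-dosed with compounds and incubated 16 h. Luciferase reagent was then added, and end-point luminescence was read after 10 min at room temperature.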
KCNH2 3.1 inh: inhibitors of human KCNH2 3.1 potassium channel isoform | U2OS KCNH2 3.1, thallium flux FluxOr; hits give low values | activity change, % (tested at about 1.8 µM) | 340,000 tested, 0.95% active | AID 720553;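 active = maximum activity change below -70%; inconclusive = maximum activity change from -70% to -50%; inactive = maximum activity change above -50%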;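 note: thallium influx rate constant from kinetic fluorescence after stimulation buffer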
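Kinetic fluorescence (2 min after stimulation buffer) measures Tl+ influx through KCNH2 3.1 expressed by viral transduction in U2OS cells; the rate constant is normalized against DMSO controls serving as positive and negative references.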
gsp agonist: gsp mutant agonism; gsp mutant cells, cAMP HTRF, 30 min; Potency, µM (top dose mostly 76.9 µM), hits mostly activators; 340,000 tested, 0.13% active; AID 624287; active = well fitted activation curve with a large enough effect; inconclusive = small, poorly fitted or top-dose-only effect, or another doubt; inactive = no such curve, though single readings can be large or run the other way; cell line not stated here;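 note: phosphodiesterase inhibitor Ro 20-1724 added with compounds to block cAMP breakdown; nearly all actives have a fitted effect of over 60% in size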
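Cells in DMEM/10% FBS with G418 were pretreated with compounds in DMSO plus […] (300 uM stock) for 30 min at 37C. cAMP was measured by HTRF (cAMP-d2 plus anti-cAMP antibody-K) after 30 min at room temperature.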
pAkt inh: blocks phosphorylation of Akt; Neuro2A IGF-stimulated pAkt S473 HTRF, 20 min; hits give low values; activity change, % for hits at 50 µM; 360,000 tested, 0.32% active; in the data active = activity change below about -80%; inconclusive = mostly about -51% to -80%
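Neuro2A cells (4,500/well, DMEM with 0.5% FBS) were treated with compound at a single 50 µM final concentration, stimulated with 6 nM IGF for 20 min at 37 °C, and lysed. Phospho-Akt Ser473 was read by HTRF as 665/615 ratio ×10^4.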
Large screens that a line does not name were inactive.

O=C(O)c1ccc(C[n+]2c(-c3ccccc3)csc2Nc2ccccc2)cc1	none
COc1ccc(OCC(=O)N2CCN(c3nnc(-c4ccccc4)c4ccccc34)CC2)cc1	gsp antagonist 40µM
CC(C)(C)n1ncc2c(=O)n(Cc3ccc(SC(=O)O)cc3Cl)cnc21	none (no result: gsp antagonist, hERG WT inh, KCNH2 3.1 inh, gsp agonist, pAkt inh)
COc1ccc(CN2CCN(CCSc3ccc(C)cc3)CC2)c(OC)c1OC	KCNH2 3.1 inh -77.5
C#CC1(OC(C)=O)CCC2C3CCC4=CC(OC(C)=O)CCC4C3CCC21C (stereo not given)	none (no result: gsp antagonist, hERG WT inh, KCNH2 3.1 inh, gsp agonist, pAkt inh)
CCN1CCc2c(sc(NC(=O)Nc3ccc(Cl)c(Cl)c3)c2C(N)=O)C1	hERG WT inh -133, KCNH2 3.1 inh -119
O=C(O)CC/C(=N\NC(=O)c1ccncc1)c1ccccc1	hERG WT inh -134, KCNH2 3.1 inh -161
CC(=O)c1cccc(S(=O)(=O)N2CCN(c3nc4cc(C)cc(C)c4cc3C#N)CC2)c1	none
CCOC(=O)C(/C=N/c1cc(C)nn1-c1ccccc1)=C(\C)O	gsp agonist inconclusive, pAkt inh -110%
CC1=C[C@@H](O)CC(C)(C)[C@@H]1/C=C/C(C)=C/C=C/C(C)=C/C=C/C=C(C)/C=C/C=C(C)/C=C/C1=C(C)C[C@H](O)CC1(C)C	none (no result: gsp antagonist, hERG WT inh, KCNH2 3.1 inh, gsp agonist, pAkt inh)
Cc1nc(SCC(=O)OCc2ccccc2)c(C#N)c(-c2ccccc2)c1C(=O)Nc1ccccc1	none
COC(=O)CSc1nc(N2CCOCC2)c2c(c1C#N)CC(C)(C)OC2	none
Cc1ccc(C)c(NC(=O)c2cc3c([nH]c4ccccc43)c(C)n2)c1	gsp agonist inconclusive, pAkt inh -101.3%
Cc1ccccc1C(=O)N1CCC(C(=O)Nc2nccs2)CC1	gsp agonist inconclusive
O=C(N/N=C/c1ccc(O)cc1)c1csc2ccccc12	Glioma ERSR ind inconclusive, pAkt inh -107%
Cc1cccc(CN2C[C@H](Sc3ccccn3)C[C@H]2C(=O)Nc2ccc3sc(C)nc3c2)c1	none (no result: gsp antagonist, hERG WT inh, KCNH2 3.1 inh, gsp agonist, pAkt inh)
COc1ccc(CNc2oc(COc3ccccc3)nc2C#N)cc1	KCNH2 3.1 inh -78.3
CCCc1nc(SCC(=O)N2CCC(Cc3ccccc3)CC2)c2c(=O)n(C)c(=O)n(C)c2n1	gsp antagonist 25µM, gsp agonist inconclusive
O=C(COc1ccccc1)N1CCN(c2nnc(-c3ccccc3)c3ccccc23)CC1	gsp antagonist inconclusive
CCCCOC(=O)c1ccc(NC(=O)c2c(OC)cccc2OC)cc1	gsp agonist 11.2µM
Cc1ccc(N2C(=O)C3CCC(C)(C2=O)C3(C)C)cc1 (stereo not given)	KCNH2 3.1 inh -77
CSc1ncccc1C(=O)N1CCOc2ccc(C(C)(O)CCn3cccn3)cc2C1 (stereo not given)	none (no result: gsp antagonist, hERG WT inh, KCNH2 3.1 inh, gsp agonist, pAkt inh)
Cn1c(C2CCC2)nc2cc(C(=O)N3CCOc4ccccc4C3)cc(NC(=O)C3CCCO3)c21 (stereo not given)	none (no result: gsp antagonist, hERG WT inh, KCNH2 3.1 inh, gsp agonist, pAkt inh)
O=C(NCCc1nnc2n1CCN(Cc1ccc(F)cc1)CC2)c1ccc(F)cc1	none (no result: gsp antagonist, hERG WT inh, KCNH2 3.1 inh, gsp agonist, pAkt inh)
Cc1ccc(S(=O)(=O)N2CCC(C(=O)NNC(=O)c3ccccc3)CC2)cc1	KCNH2 3.1 inh -115
CC(C)(C)C(=O)OCCNc1nc(-c2ccccc2)nc2ccccc12	gsp antagonist 50µM, gsp agonist inconclusive
CN(C)CC(C)(O)c1ccc2c(c1)CN(Cc1cccn1-c1cccnc1)CCO2 (stereo not given)	none (no result: gsp antagonist, hERG WT inh, KCNH2 3.1 inh, gsp agonist, pAkt inh)
NC(=O)CC12CC3CC(C1)CC(CC(N)=O)(C3)C2	pAkt inh -82%
Cn1c(SCC(=O)Nc2cccc(F)c2)nnc1-c1cccnc1	none
O=C(Nc1ccccc1N1CCN(C(=O)c2ccc(Cl)cc2)CC1)c1ccc([N+](=O)[O-])o1	hERG WT inh -94, KCNH2 3.1 inh -93
COc1ccc2c(c1)OC[C@H]1[C@H]2N2C(=O)CN(Cc3ccc(F)cc3)C(=O)[C@@]2(C)[C@H]1c1ccccc1	gsp agonist inconclusive
O=C(Nc1cccc(S(=O)(=O)C(F)F)c1)c1ccc(Cl)c(S(=O)(=O)N2CCOCC2)c1	gsp antagonist 28µM
Cc1ccc(C(=O)NNC(=O)C2CCN(S(=O)(=O)c3ccc(C)cc3)CC2)cc1	none
CC(C)OC(=O)OCOP(=O)(CO[C@H](C)Cn1cnc2c(N)ncnc21)OCOC(=O)OC(C)C	none (no result: gsp antagonist, hERG WT inh, KCNH2 3.1 inh, gsp agonist, pAkt inh)
CCCNC(=O)c1ccc(N2CCC3(CC2)CC(c2cccc(Br)c2)=NO3)c(NC(=O)c2ccc(Br)cc2)c1	hERG WT inh -82.7, KCNH2 3.1 inh -111.0 (no result: gsp agonist)
O=[N+]([O-])c1cccc(/C=N/Nc2nccnc2Cl)c1	Glioma ERSR ind inconclusive, pAkt inh -83%
O=C(CSCc1ccccc1)NCCc1ccc(F)cc1	KCNH2 3.1 inh -100
COC(=O)[C@@H]1CCCN1Cc1ccc2c(c1)CN(Cc1ccc3c(c1)OCCO3)CCO2	none (no result: gsp antagonist, hERG WT inh, KCNH2 3.1 inh, gsp agonist, pAkt inh)
S=C(NCCCN1CCOCC1)N1CCN(c2nc(-c3ccc(Cl)cc3)cs2)CC1	KCNH2 3.1 inh -71, gsp agonist inconclusive
O=C(CCS(=O)(=O)c1ccccc1)Nc1nc2cc3c(cc2s1)OCO3	gsp antagonist 50µM
CSC1=NC(NCCCO)c2c(sc3c2CC(C)(C)OC3)N1 (stereo not given)	pAkt inh -101%
COc1ccc(CNc2oc(/C=C/c3cc(OC)c(OC)c(OC)c3)nc2C#N)cc1	Glioma ERSR ind 31.6µM (no result: gsp antagonist, hERG WT inh, KCNH2 3.1 inh, gsp agonist, pAkt inh)
CN(C)C(=O)COC(=O)c1cccnc1Nc1ccccc1F	none
Cc1cc(S(=O)(=O)N2CCN(c3c(C)cccc3C)CC2)ccc1F	none
SCc1nc2ccccc2[nH]1	none (no result: gsp antagonist, hERG WT inh, KCNH2 3.1 inh, gsp agonist, pAkt inh)
O=C(c1cc(-c2cccc(Cl)c2)on1)N1CCCC1	KCNH2 3.1 inh -130.9
N#Cc1c(NC(=S)NC(=O)Cc2cccs2)sc2c1CCCCC2	gsp antagonist 32µM
CC(=O)N1CCC(O)(c2cccc(C(F)(F)F)c2)CC1	none
Cc1ccccc1C(=O)N1CCC(C(=O)Nc2nc3ccc(F)cc3s2)CC1	gsp antagonist 40µM
CN(C)C(=O)CCC(=O)NCC1Cc2cccc(-c3ccccc3C(F)(F)F)c2O1 (stereo not given)	none (no result: gsp antagonist, hERG WT inh, KCNH2 3.1 inh, gsp agonist, pAkt inh)
Cc1ccc(-c2noc(C3CCCN(C(=O)c4ccccc4Br)C3)n2)cc1 (stereo not given)	gsp antagonist 45µM
CC(=O)Nc1ccc(S(=O)(=O)N2CCN(c3nc(NC4CCCC4)c4ccccc4n3)CC2)cc1	hERG WT inh -90, KCNH2 3.1 inh -86, gsp agonist inconclusive
Cc1cnc(-n2ncc(C(=O)NCC3COCCO3)c2C2CC2)nc1-c1cccs1 (stereo not given)	none (no result: gsp antagonist, hERG WT inh, KCNH2 3.1 inh, gsp agonist, pAkt inh)
CCOc1ccc(C(=O)Nc2ccc(NC(=O)c3ccco3)c(Cl)c2)cc1Cl	KCNH2 3.1 inh -72
C[C@H](NC(=O)NCc1ccc(F)cc1)C(=O)O	none
